# Laboratory results as given in publication PMC10726135, “HNF4α isoforms regulate the circadian balance between carbohydrate and lipid metabolism in the liver”.
# Over roughly 18,000 sequences, “log2 normalized intensity” has its median near 0.39; the highest 2% begin near 6.6. What follows is part of a selection rich in the highest values, with near analogues and random picks from the rest.
# Target: T1, HNF4alpha2 (COS-7 nuclear extract) (Homo sapiens, UniProt P41235 1-474)
# T1 sequence: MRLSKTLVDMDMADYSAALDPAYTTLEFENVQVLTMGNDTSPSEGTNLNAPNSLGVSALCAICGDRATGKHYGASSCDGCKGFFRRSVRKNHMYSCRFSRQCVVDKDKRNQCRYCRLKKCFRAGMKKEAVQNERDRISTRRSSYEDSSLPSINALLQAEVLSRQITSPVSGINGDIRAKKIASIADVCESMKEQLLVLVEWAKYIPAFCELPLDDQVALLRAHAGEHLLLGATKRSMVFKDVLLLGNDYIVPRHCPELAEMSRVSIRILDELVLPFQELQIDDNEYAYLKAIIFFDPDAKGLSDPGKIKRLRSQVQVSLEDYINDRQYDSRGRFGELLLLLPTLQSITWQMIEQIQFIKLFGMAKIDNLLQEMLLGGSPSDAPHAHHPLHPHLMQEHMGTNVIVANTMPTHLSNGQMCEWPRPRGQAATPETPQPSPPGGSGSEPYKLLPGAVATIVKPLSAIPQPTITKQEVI
# Test: protein-binding microarray; COS-7 nuclear extract on double-stranded Agilent 4x180k PBM; binding buffer, salt, pH and temperature not given in the material; high values mean tight binding
# Conditions: chain copies: 2; label: 3' end of strand 1 on the slide; dsDNA, one strand shown
# Summary of the method: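 Nuclear extracts came from COS-7 cells transiently transfected by CaPO4 with a human HNF4α isoform expression vector. They were applied to a custom Agilent SurePrint G3 4x180k array of ~60-nt oligonucleotides, made double-stranded, with ~44,000 test sequences spotted in quadruplicate. Bound HNF4α was imaged at 2-µm resolution on an Agilent G2565CA scanner. Binding signal was taken as background-corrected, normalized gProcessedSignal from Agilent software.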
row,Sequence,binding signal
1,TTGGCTAAAGTCCAAATTCCTTGGAATACAGCCTAGGGAGATTAGAGTATCGGTCGA,3.12 log2 normalized intensity
2,TGGGGTCTCGCTGCTTCGGCCTTTGACCTCGCCTAGGGAGATTAGAGTATCGGTCGA,7.94 log2 normalized intensity
3,GAGCGCTTTGAGGCCTATGGCGAAAAAGGAGCCTAGGGAGATTAGAGTATCGGTCGA,-0.829 log2 normalized intensity
4,AGTAACCTGACCCCCAGTGGAATGTGCCCTGCCTAGGGAGATTAGAGTATCGGTCGA,3.87 log2 normalized intensity
5,ATTTGACCCTTGGCCAGGTGCAGTGGCTCAGCCTAGGGAGATTAGAGTATCGGTCGA,2.99 log2 normalized intensity
6,AGAGGGGGTTTGTTTTTTGCCCTTTGTACCGCCTAGGGAGATTAGAGTATCGGTCGA,8.01 log2 normalized intensity
7,CCTTGCACTATTGACCCAGTGAAACAACACGCCTAGGGAGATTAGAGTATCGGTCGA,1.65 log2 normalized intensity
8,TGATAGCCATCTGGTGGACTTTGCTCTGCTGCCTAGGGAGATTAGAGTATCGGTCGA,7.44 log2 normalized intensity
9,TAAGCTACTGAAAATGACCTTTGTTCCCTGGCCTAGGGAGATTAGAGTATCGGTCGA,8.2 log2 normalized intensity
10,AATTCATCTCTAAGCTACTGAAAATGACCTGCCTAGGGAGATTAGAGTATCGGTCGA,3.39 log2 normalized intensity
11,CTATGACCTTTCACCTTTTAGCTTGGCATGGCCTAGGGAGATTAGAGTATCGGTCGA,4.41 log2 normalized intensity
12,CCAAAGTCCTTCCCAAGTCCTGCATGTGTTGCCTAGGGAGATTAGAGTATCGGTCGA,1.84 log2 normalized intensity
13,CCCGCCTTTGACACAGGCGACCTTCGCTCGGCCTAGGGAGATTAGAGTATCGGTCGA,5.17 log2 normalized intensity
14,ATCCCCGCTCCCCTCCCCCACCCGCGGTCCGCCTAGGGAGATTAGAGTATCGGTCGA,6.38 log2 normalized intensity
15,TAATCAGAGCAGGAATTCTGATCTTTGACCGCCTAGGGAGATTAGAGTATCGGTCGA,7.18 log2 normalized intensity
16,ATTGGCTTGGCTGTGTCCCTTGACCAAAGGGCCTAGGGAGATTAGAGTATCGGTCGA,2.07 log2 normalized intensity
17,TCAAAGGTCAGAAAAAGCTGACGCCCCACCGCCTAGGGAGATTAGAGTATCGGTCGA,3.28 log2 normalized intensity
18,CTGCAGATTGACTCAGGCATTCTGACCTTTGCCTAGGGAGATTAGAGTATCGGTCGA,6.93 log2 normalized intensity
19,ACCCCACGGAGCTGCCTCACATGAGCTAGAGCCTAGGGAGATTAGAGTATCGGTCGA,-0.873 log2 normalized intensity
20,TATCAGTGTTGACCTCTGGACCTCATCTTCGCCTAGGGAGATTAGAGTATCGGTCGA,5.36 log2 normalized intensity
21,ATGGTGGAGGGTCTTGCTTTGATGTTGATGGCCTAGGGAGATTAGAGTATCGGTCGA,1.58 log2 normalized intensity
22,TCAGAAACAGGAATTCAAAGGTGCAAAGGTGCCTAGGGAGATTAGAGTATCGGTCGA,2.06 log2 normalized intensity
23,GCCATCTGGTGGACTTTGCTCTGCTCATTTGCCTAGGGAGATTAGAGTATCGGTCGA,6.26 log2 normalized intensity
24,GAGATGAGGCTCAGACCTGACCTTTGGATTGCCTAGGGAGATTAGAGTATCGGTCGA,7.99 log2 normalized intensity
25,ACCTCCTGGGCCCAAGTGCTCCTCCCCATCGCCTAGGGAGATTAGAGTATCGGTCGA,3.37 log2 normalized intensity
